Compound activity (PubChem)
Sampled rows, rich in hits. Any-hit rate of the full collection: about 7.3%.
NPC1 prom act = NPC1 promoter activation; Huh7 NPC1 promoter luciferase reporter, 24 h; Potency, µM (top dose mostly 9.22 µM), for inactives: at the highest dose activation, actives largely listed as activators; hit rate 2.4% among 320,000; also: % of control where 0% means no effect; nearly all actives have a fitted effect of over 60% in size
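Huh7 reporter cells (NPC1 promoter driving luciferase) are dosed with compound for 24 h at 37 °C, 5% CO2; luciferase detection reagent is then added and luminescence measured after 10 min at ambient temperature.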
SMN2 splice up = increases expression of the SMN2 splice variant. HEK293 SMN2-luciferase splicing reporter, luminescence, 30-36 h. Potency, µM (series often up to 46.1 µM), without a hit: at the highest dose activity change, positive = activation, usual class: activators. hit rate 2.8% among 210,000; also: % of control where 0% means no effect; nearly all actives have a fitted effect of over 55% in size
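qHTS luciferase splicing reporter: luminescence rises when SMN2 exon 7 is included in transfected HEK293 cells. Compound exposure lasted 30-36 h at 37C, with 4.5 mM final sodium butyrate as control, followed by a ONE-Glo read.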
FLuc counter = firefly luciferase modulation, counter-screen for miR-21 project; hit rate 6.9% among 360,000; purified FLuc, Km substrates, luminescence inhibition; Potency, µM (doses to about 57.5 µM), for inactives: at the highest dose activity change, negative = inhibition, most hits filed as inhibitors; P08659;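 also: plate controls were vehicle for no effect and reference inhibitor for full effect; nearly all actives have a fitted effect of over 55% in size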
Target sequence (P08659 whole entry, looked up): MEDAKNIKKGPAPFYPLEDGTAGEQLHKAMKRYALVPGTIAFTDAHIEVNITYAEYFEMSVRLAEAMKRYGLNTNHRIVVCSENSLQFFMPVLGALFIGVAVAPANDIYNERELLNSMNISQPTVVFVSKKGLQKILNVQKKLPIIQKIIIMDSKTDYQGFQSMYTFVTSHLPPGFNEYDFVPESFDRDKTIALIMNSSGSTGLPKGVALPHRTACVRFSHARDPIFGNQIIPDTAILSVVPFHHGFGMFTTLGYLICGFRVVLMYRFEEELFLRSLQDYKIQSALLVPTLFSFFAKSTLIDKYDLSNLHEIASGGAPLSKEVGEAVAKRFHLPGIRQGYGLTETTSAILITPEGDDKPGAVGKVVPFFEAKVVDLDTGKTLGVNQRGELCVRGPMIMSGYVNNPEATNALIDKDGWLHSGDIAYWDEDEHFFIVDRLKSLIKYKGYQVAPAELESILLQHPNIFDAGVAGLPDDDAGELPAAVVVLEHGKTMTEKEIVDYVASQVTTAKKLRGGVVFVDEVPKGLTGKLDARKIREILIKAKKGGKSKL
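Biochemical qHTS of compounds, final roughly 60 µM downward over six points, against 10 nM purified firefly luciferase using Km concentrations of substrates (10 uM D-luciferin, 10 uM ATP) in Tris acetate pH 7.5 buffer; luminescence output.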
Rab9 promoter act = activators of Rab9 promoter; Huh7 Rab9 promoter-luciferase reporter, luminescence, 24 h; hit rate 2.8% among 320,000; Potency, µM (series often up to 9.22 µM), inactives show at the top dose activation, negative = inhibition, most hits filed as activators; also: % of control where 0% means no effect; nearly all actives have a fitted effect of over 60% in size
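Luminescence read-out: Huh7 cells stably expressing Rab9-luciferase, treated 24 h with compound at 37 °C, then lysed with luciferase reagent for 10 min at ambient before reading.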
Luc counter = counter-screen: inhibitors of Kinase-Glo firefly luciferase. Potency, µM (top dose mostly 38.3 µM), without a hit: at the highest dose activity change, negative = inhibition, usual class: inhibitors. hit rate 0.28% among 200,000. Q27757. Kinase-Glo luciferase, ATP luminescence, 8 min; also: % is scaled to controls: 0 for no effect and ±100 for the full control effect; nearly all actives have a fitted effect of over 60% in size
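Compounds were added to a substrate mix at pH 7.2 (50 mM imidazole, 10 uM ATP, within the enzyme's linear range), followed by Kinase-Glo detection reagent; luminescence was measured after 8 minutes at ambient temperature.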
ELG1 genotoxic = induces genotoxicity in HEK293T cells with luciferase-tagged ELG1 | HEK293T ELG1-luciferase reporter, luminescence, 16 h | hit rate 1.3% among 330,000 | Potency, µM (series often up to 46 µM), inactives show at the highest dose activity change, positive = activation, usual class: activators | AID 504466; also: % of control where 0% means no effect; nearly all actives have a fitted effect of over 60% in size
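Cells (2,000/well) expressing the ELG1-luciferase fusion are dosed by pin tool and kept 16 hr at 37 °C, 5% CO2. Signal comes from ONE-Glo luciferase reagent after 30 min at room temperature.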
* hit, by the source's call; ? = inconclusive; . = not tested or not shown; [ ] = dose if it differs, or a comment. Calls follow the shape of the dose curve; as a rule, active = well fitted curve in the direction sought with a large enough effect; inconclusive = small, poorly fitted or top-dose-only effect, or another doubt; inactive = no such curve, though single readings can be large; an effect the other way counts as inactive or inconclusive. Potency is read from the fitted curve at half-maximal effect.

SMILES	NPC1 prom act	SMN2 splice up	FLuc counter	Rab9 promoter act	Luc counter	ELG1 genotoxic
COc1cc(/C=C2/C(=O)NN(c3ccc(Cl)c(Cl)c3)C2=O)cc([N+](=O)[O-])c1O	-3%	.	?	-2%	.	0%
CC1CCN(C(=O)Cn2cnc3c(cnn3C(C)(C)C)c2=O)CC1	?	16µM*	?	3.2µM*	-2%	?
COCCn1c(=O)[nH]c2cc(C(=O)NCc3ccccc3Cl)ccc2c1=O	.	4µM*	-1%	.	.	.
CCOCCCNC(=O)c1c(NC(=O)c2cc(=O)c3cc(C)c(C)cc3o2)sc2c1CCC2	.	?	1%	.	.	.
CNC(=O)Cn1ncc2c(C)n(Cc3ccc(C)cc3)c(C)c2c1=O	-5%	-21%	-1%	4%	5%	2%
O=C(C1CCC(Cn2c(=O)c3sccc3n(Cc3ccc(F)cc3)c2=O)CC1)N1CCOCC1 (stereo not given)	.	.	4%	.	.	.
O=C(CCc1nnc(-c2ccccc2)o1)NC1CCCCC1	30%	.	17µM*	?	1%	?
O=C(CCCC(=O)OCC(=O)c1cccs1)Nc1ccc(F)cc1	-2%	8%	-12%	-2%	0%	0%
Oc1ccc(/C=N/Nc2ccc(C(F)(F)F)cn2)cc1	?	16µM*	17µM*	3.5µM*	-1%	?
CCOC(=O)c1cc(-c2ccccc2)sc1NC(=O)c1ccc(OC)cc1	1%	-22%	?	0%	1%	-1%
COc1cccc(-c2c(C(=O)N/N=C/c3ccco3)nnn2-c2nonc2N)c1	2%	.	2%	-2%	.	-1%
O=C(Nc1ccc2c(c1)nc1n2CCSC1)c1ccccc1	?	11µM*	11µM*	3.5µM*	?	?
Cn1cc(-c2nc3ccccc3[nH]2)c2ccccc21	?	22µM*	4.3µM*	?	-17%	6%
COC(=O)c1ccccc1NC(=O)c1ccc2c(c1)OCCO2	3%	?	?	18%	4%	13%
CCCC[C@H]1C[C@@H]1[C@@H]1N(P(=O)(c2ccccc2)c2ccccc2)[C@](CO)(c2ccccc2)CC12CC2	.	-53%	.	.	-3%	.
O=C(Cc1ccccc1)N/N=C/C=C/c1ccccc1[N+](=O)[O-]	?	.	-1%	?	.	14%
O=C1C(C=NCc2ccncc2)=C(O)c2ccccc21	0%	11%	-15%	19%	21%	14%
Cc1cccc(NC(=O)Cn2c(=O)n(CCCCCC(=O)NCc3ccc4c(c3)OCO4)c(=O)c3sccc32)c1	.	-16%	3%	.	.	.
NCc1ccc(-c2nc3ccccc3o2)cc1	?	?	?	22%	10%	?
CCc1nnc(NC(=O)CSc2ccc(-c3ccc(-n4cccn4)cc3)nn2)s1	?	.	1.2µM*	2.5µM*	.	5.8µM*
O=C(/C=C\c1ccco1)Nc1cc([N+](=O)[O-])ccc1F	-11%	-12%	4%	-27%	0%	?
Cc1ccc(-c2nnn(CC(=O)O)n2)cc1	-3%	-15%	-10%	-11%	3%	3%
CCCN(/C=N/c1sc2c(c1C#N)CCCCC2)CCC	26%	7%	19µM*	15%	-2%	1%
O=C(CSc1nc(-c2ccccc2)nc2c1Cc1ccccc1O2)Nc1ccc(C(=O)O)cc1	4%	-15%	7.6µM*	7%	-3%	0%
COc1ccccc1-c1noc(-c2ccccc2C(=O)NCC2CCCO2)n1 (stereo not given)	1%	.	15µM*	1%	.	-3%
SMILES	NPC1 prom act	SMN2 splice up	FLuc counter	Rab9 promoter act	Luc counter	ELG1 genotoxic
CN(C)CCNc1ncnc2c1cnn2-c1cccc(Cl)c1	.	.	24µM*	.	.	.
Nc1cccn2c(-c3ccc(Cl)cc3)cnc12	?	11µM*	2.7µM*	3.5µM*	-8%	?
CCn1ccc2cc(S(=O)(=O)N3CCCN(C(=O)NCC(=O)OC)CC3)ccc21	.	.	-2%	.	.	.
Cc1ccc(-n2c(Cc3ccccc3)nnc2SCc2nc(-c3cccs3)no2)cc1C	.	-3%	?	.	.	.
N#Cc1ccsc1NC(=O)COC(=O)c1cc2ccccc2cc1O	18%	22µM*	4.3µM*	3.2µM*	-5%	?
COc1cc(OC)cc(C(=O)Nc2cccc(-c3cn4ccsc4n3)c2)c1	.	.	6µM*	.	.	.
COCCNC(=O)c1ccc(NS(=O)(=O)c2ccc3[nH]c(=O)[nH]c3c2)cc1	-1%	.	2%	7%	.	0%
